Among the data in PubChem BioAssay AID1259415 (National Center for Advancing Translational Sciences (NCATS), 2018) are activity change, negative = inhibition values, retold here.

SMILES strings stand for the structures. Several values for one entry are separate records, joined by “and”; a condition that tells them apart may be missing. Equal values may be shown once. Out of some 410,000 compounds screened, about 18,000 (4.4%) were called active. About 7% were inconclusive and are not listed. Rule as the data show it: active = activity change below about -60%; inconclusive = no clear call, values can overlap the other calls; inactive = above about -39%. The list comes from a sample in which actives are over-represented; it also holds similar structures and randomly drawn compounds.
% is scaled to controls: 0 for no effect and ±100 for the full control effect.

This experiment is described as follows: qHTS Assay for inhibitors of the human cytomegalovirus (HCMV). The settings on record: HFF cells, HCMV-luciferase reporter, 72 h; at 57.5 µM; hits give low values. The procedure, abridged:
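Luciferase read-out from HCMV-luciferase-infected HFFs (MOI 1 PFU/cell) 72 h post infection at 37C; compounds added after 16 h cell attachment; activity normalized between buffer-only basal and Salinomycin (10uM) inhibitor controls.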
A general note: In qHTS, concentration-response curves come from the screen itself.
In the case of `CCOC(=O)c1c(C)oc2nc(C)nc(N(CC(C)C)CC(C)C)c12`, the activity change, negative = inhibition is -31.4% (inactive). As for `CNC[C@H]1OCc2cnnn2CCCC(=O)N([C@H](C)CO)C[C@@H]1C`, the activity change, negative = inhibition is -9.25% (inactive).

For `O=C(CCCn1c(=O)c2cccn2c2cccnc21)NCc1ccc(F)cc1`, the activity change, negative = inhibition is -18% (inactive). Then `CCCCS(=O)(=O)c1oc(-c2cccs2)nc1S(=O)(=O)c1ccccc1`, with -108% (active).

As for `CN1CCN(Cc2nc3c(c(=O)n(C)c(=O)n3C)n2Cc2cccc3ccccc23)CC1`, the activity change, negative = inhibition is -10.2% (inactive). For the compound `O=C(CNCc1ccc(Cl)cc1)Nc1cccc(C(=O)O)c1`, the activity change, negative = inhibition is -4.42% (inactive). With `COc1ccc(S(=O)(=O)NCC(c2ccc(N(C)C)cc2)N2CCc3ccccc32)cc1OC` (stereo not drawn), the activity change, negative = inhibition is 34.1% (inactive).

On to `Cc1ccc(S(=O)(=O)Nc2ccc3ncccc3c2)cc1`, for which the activity change, negative = inhibition was -97.8% (active).

Consider `Fc1ccccc1OCCCCn1cncn1`, for which the activity change, negative = inhibition was -9.84% (inactive). Then `CN1c2ccc(Cl)cc2-c2nc(SCC(=O)Nc3cc(F)ccc3F)ncc2S1(=O)=O`, with -32.3% (inactive); and `COc1cccc(NC(=O)c2ccccc2N(Cc2ccccc2)S(C)(=O)=O)c1`, with -6.12% (inactive); and `COc1cccc(C(=O)Nc2c3c(nn2-c2cccc(C)c2C)CS(=O)(=O)C3)c1OC`, with -4.86% (inactive).

As for `Cn1cnnc1SCC(=O)NNC(=O)COc1ccc(Br)cc1`, the activity change, negative = inhibition was -26.5% (inactive). As to `CCOC(=O)C1CCCN(CC(=O)Nc2cc(C)c3c(=O)oc4ccccc4c3n2)C1` (stereo not drawn), the activity change, negative = inhibition is 17.3% (inactive). Then `Cc1ccc(NC2=NC(c3ccccc3)n3c(nc(C)cc3=O)N2)cc1` (stereo not drawn), with -12% (inactive); and `O=C(OC1CCCCC1=O)c1cccc(S(=O)(=O)NCc2ccccc2)c1` (stereo not drawn), with -28.2% (inactive).

For the compound `CCCC(=O)Nc1cc(C(=O)NCc2ccc(OC)cc2)ccc1S(=O)(=O)c1ccc(Cl)cc1`, the activity change, negative = inhibition is 12.9% (inactive).

For the compound `COc1cc(-n2c(C)nc3cc(C(=O)NCc4ccco4)ccc32)cc(OC)c1OC`, the activity change, negative = inhibition was 17.2% (inactive). Then `COc1ccc(Cc2nc3ccc(C(=O)NCc4ccccc4Cl)cc3o2)cc1`, with -18% (inactive). With `Cc1ccc(/C=N/NC(=O)COc2ccccc2-c2ccccc2)cc1`, the activity change, negative = inhibition was -81.9% (active). Then `CCN(CC(=O)Nc1c(F)cccc1F)C(=O)c1ccc(S(=O)(=O)N2CCCCC2)cc1`, with -16.4% (inactive). Consider `COc1cc(OC)c(C(=O)NC2CC(C)(C)NC(C)(C)C2)cc1OC`, for which the activity change, negative = inhibition is 37.1% (inactive). Then `Cc1ccccc1C(=O)Nc1cc(C)c(O)c(-c2nc3ccccc3o2)c1`, with -13.9% (inactive). On to `CCOC(=O)c1cccc(NS(=O)(=O)c2cn(C)c(C)n2)c1`, for which the activity change, negative = inhibition is 2.44% (inactive). For `Cc1cccc(OCCSc2nc3ccccc3n2CC(=O)N2CCCCC2)c1C`, the activity change, negative = inhibition was 0.117% (inactive). Then `CCOc1ccc(OCC)c(Nc2nc3ccccc3n3nnnc23)c1`, with -1.18% (inactive); and `CC(C)(C)OC(=O)N[C@H](C(=O)OC(C)(C)C)c1ccc(Br)cc1`, with -16.8% (inactive). In the case of `O=C(COc1ccccc1)OCc1cc(=O)n2nc(-c3cccs3)sc2n1`, the activity change, negative = inhibition is 24.1% (inactive). Then `CC(=O)NC(c1ccccc1)c1nc(-c2cccc(C(C)C)c2)cs1` (stereo not drawn), with -66.8% (active). Regarding `COC(=O)C1CCN(C(=O)NC2CC(=O)N(c3ccc4c(c3)OCCO4)C2)CC1` (stereo not drawn), the activity change, negative = inhibition is -8.55% (inactive). Take `Cc1cccn2c(=O)c3cc(C(=O)NCCN4CCOCC4)c(=N)n(Cc4cccnc4)c3nc12`: the activity change, negative = inhibition was -86% (active). Then `CCc1nnc(NC(=O)C2CCN(C(=O)c3ccccc3C)CC2)s1`, with 17.6% (inactive); and `O=C(CCN1CCCCC1)N=Nc1c(O)[nH]c2ccccc12`, with 8% (inactive); and `c1ccc2c(-c3nn4nnnc4c4ccccc34)cccc2c1`, with 49.8% (inactive).

In the case of `CCOc1cccc(NC(=O)c2ccc(F)c(S(=O)(=O)N(CC)c3cccc(C)c3)c2)c1`, the activity change, negative = inhibition is -33.3% (inactive). As to `Cn1c(=O)c2c(nc(N3CCCCCC3)n2CC(O)COc2ccc(Cl)cc2)n(C)c1=O` (stereo not drawn), the activity change, negative = inhibition is 16.7% (inactive).

As for `C[C@H]1CN([C@@H](C)CO)C(=O)Cc2cc(NS(C)(=O)=O)ccc2O[C@@H]1CN(C)CC1CC1`, the activity change, negative = inhibition is -70.1% (active). Then `NS(=O)(=O)c1ccc(CNC(=O)c2cc(S(=O)(=O)N3CCOCC3)ccc2N2CCCC2)cc1`, with -10.4% (inactive); and `Cc1ccccc1CSc1nc(-c2ccccc2)nc2c1Cc1c(CO)cnc(C)c1O2`, with 8.94% (inactive). On to `CSc1ccc(C2C(C(=O)Nc3ccccc3)=C(C)Nc3nc4ccccc4n32)cc1` (stereo not drawn), for which the activity change, negative = inhibition was 8.38% (inactive).

As to `N#C/C(=C\c1ccc(-c2cccc([N+](=O)[O-])c2)o1)C(=O)NCCN1CCOCC1`, the activity change, negative = inhibition was -67.8% (active).

As to `Cc1ccccc1C(CC(=O)c1cccs1)C(C#N)C#N` (stereo not drawn), the activity change, negative = inhibition is -89.2% (active). `O=C(Cn1ncc2c3ccccc3n(Cc3ccccc3)c2c1=O)NCc1ccccn1`: the activity change, negative = inhibition is -12.1% (inactive) and -33.7% (inactive). For the compound `COc1ccc(-c2n[nH]c3c2CN(C(=O)c2ccc(F)cc2)CC3)cc1`, the activity change, negative = inhibition is 0% (inactive). Regarding `COc1ccc(-c2c(C)c3ccc(O)c(CN4CCN(C)CC4)c3oc2=O)cc1OC`, the activity change, negative = inhibition is 5.43% (inactive). Then `c1ccc(C(=NNc2nc3ccccc3s2)c2ccccn2)cc1`, with -99.2% (active); and `CCOCCn1ccc2c(OCC(=O)NCc3ccc(C)cc3)cccc2c1=O`, with 22.4% (inactive). Then `CC1=C(C(=O)OCc2ccc(C)cc2)C(c2ccccc2Cl)CC(=O)N1` (stereo not drawn), with -36.9% (inactive); and `COC(=O)[C@@]1(Cc2ccc(F)cc2)[C@H]2c3cc(C(=O)N4CCCC4)n(C[C@H](O)CO)c3C[C@H]2CN1C(=O)c1ccccc1`, with 5.98% (inactive).

On to `CCCC12CN3CC(C)(CN(C1)C3c1ccccc1Cl)C2=O` (stereo not drawn), for which the activity change, negative = inhibition is 1.49% (inactive). `Cc1ccc(-n2c(SCC(=O)Nc3ncc(Cl)cc3Cl)nc3ccccc32)cc1`: the activity change, negative = inhibition was -98.7% (active). Consider `Cc1nc2sc3c(c2c(=O)n1NC(=O)CCl)CCCC3`, for which the activity change, negative = inhibition is -63.7% (active). Then `Cc1ccc(Cl)cc1N1CCN(C(=O)C2CCC(CNS(=O)(=O)c3cccs3)CC2)CC1` (stereo not drawn), with -25.7% (inactive). Regarding `COc1ccc(C(=O)Nc2nc(-c3ccc(S(=O)(=O)N4CCOCC4)cc3)cs2)cc1`, the activity change, negative = inhibition was -98.4% (active). Then `COC(=O)c1nn(-c2cccc(Cl)c2)ccc1=O`, with -24.4% (inactive). In the case of `Cc1ccc(-n2ncc3c(=O)n(Cc4cccc(C(F)(F)F)c4)cnc32)cc1C`, the activity change, negative = inhibition is 1.72% (inactive). Then `S=C(NCCC1=CCCCC1)Nc1ccccc1`, with -67% (active); and `CN(C)C(CNC(=O)c1cccc(S(=O)(=O)N2CCc3ccccc3C2)c1)c1ccccc1` (stereo not drawn), with 6.73% (inactive).
